# Laboratory results from PubChem BioAssay.
# Values joined by “and” are separate entries in the source; they are usually repeats but may differ in a detail not shown here. Identical values can stand only once. Active and inactive are the calls of the source. Cut-off read from the data, not from the text of the source, unless noted: active = inhibition above about 80%; inactive = the rest.
# Legend:
# [1] = galactose survival enhancers in mitochondrial complex I cybrids – cell-based, galactose medium, ATP luminescence, primary screen (AID 1645843;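 active = z-score of at least 1.8 in each of two replicates, scored against plate mean and spread of sample wells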;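 note: positive z means more ATP and so rescue of galactose-driven cybrid death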); conditions: complex I mutant cybrid cells, 72 h, stronger effect = higher value
# F380Y = assay: BK channel mutant inhibitors and activators – cell-based, U2OS BacMam, thallium flux, beta subunits, selectivity assay, profiling panel (AID 1259406;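 active = thallium flux through the channel raised or lowered by more than 3 SD from vehicle-only wells, actives on both sides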;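 note: initial slope of Thallos dye fluorescence rise after thallium is added; log ratio against the mean of 0.3% DMSO vehicle wells on the same plate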); conditions: U2OS BacMam BK variants, at 30 µM
# F380Y/beta1 = assay: as above; conditions: U2OS BacMam BK variants, at 30 µM
# [2] = target: NAD(+) hydrolase SARM1 (Homo sapiens) (UniProt Q6SZW1); assay: blocking NAD cleavage by SARM1 SAM-TIR – cell lysate, NAD-Glo luminescence (AID 1508614;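 active = compound whose remaining NAD level is above about 45 nM, limit read from the data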;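 note: higher remaining NAD means stronger inhibition of SARM1 NADase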); conditions: SAM-TIR HEK293T lysate NADase, at 1 µM, stronger effect = higher value
# Chain of NAD(+) hydrolase SARM1 (Homo sapiens) (Q6SZW1 whole entry, looked up): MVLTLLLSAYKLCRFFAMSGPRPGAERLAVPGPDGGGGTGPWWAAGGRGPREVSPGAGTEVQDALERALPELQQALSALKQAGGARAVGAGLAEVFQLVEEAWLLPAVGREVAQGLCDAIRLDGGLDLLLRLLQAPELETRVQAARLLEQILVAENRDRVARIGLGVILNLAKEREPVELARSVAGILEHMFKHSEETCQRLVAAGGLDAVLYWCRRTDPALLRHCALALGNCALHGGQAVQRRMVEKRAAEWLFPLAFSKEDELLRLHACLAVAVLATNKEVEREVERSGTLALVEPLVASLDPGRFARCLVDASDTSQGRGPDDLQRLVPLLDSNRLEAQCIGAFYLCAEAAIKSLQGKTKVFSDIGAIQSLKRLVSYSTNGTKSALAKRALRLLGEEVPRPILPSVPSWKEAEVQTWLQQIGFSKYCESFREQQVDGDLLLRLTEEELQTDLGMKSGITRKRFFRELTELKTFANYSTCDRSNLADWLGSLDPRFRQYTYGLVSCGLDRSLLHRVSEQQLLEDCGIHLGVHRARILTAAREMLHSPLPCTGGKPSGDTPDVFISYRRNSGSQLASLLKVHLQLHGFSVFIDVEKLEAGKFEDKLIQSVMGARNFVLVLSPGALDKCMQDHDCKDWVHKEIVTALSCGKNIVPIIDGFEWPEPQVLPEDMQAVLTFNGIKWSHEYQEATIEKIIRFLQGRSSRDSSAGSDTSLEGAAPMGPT
# [3] = growth inhibition, single agent or in combination, cell-based, chromothripsis tumors, cisplatin or BGB combos (AID 1671449); conditions: LFS_MB_P medulloblastoma cells;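 note: cells exposed for 96 hours; 0% = vehicle DMSO and 100% = killing by high DMSO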
# [4] = growth inhibition, single agent and combos, cell-based, chromothripsis tumors, cisplatin or BGB combos (AID 1671450); conditions: HDN33 neuroblastoma cells, stronger effect = higher value;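 note: cells exposed to compound for four days; 0% = vehicle DMSO and 100% = cell killing by high DMSO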
# [5] = growth inhibition, single agents and combos, ICB984, cell-based, cisplatin or BGB combos, synergistic combos for chromothripsis tumors (AID 1671451; call rule not given here;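 note: cells exposed for 96 hours before readout; 0% = vehicle DMSO and 100% = killing by high DMSO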); conditions: ICB984 medulloblastoma cells, drug combinations, stronger effect = higher value
# [6] = growth inhibition, single agents and combos, LFS_MB_1R, cell-based, cisplatin or BGB combos, synergistic combos for chromothripsis tumors (AID 1671452); conditions: LFS_MB_1R medulloblastoma cells, stronger effect = higher value;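 note: cells exposed for 96 hours before readout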
# [7] = growth inhibition, single agents and combos, HTB85, cell-based, BGB or cisplatin IC20 combos, synergistic combos for chromothripsis tumors (AID 1671453); conditions: HTB85 osteosarcoma cells, drug combinations, stronger effect = higher value;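 note: cells exposed for 96 hours before readout; 0% = vehicle DMSO and 100% = high DMSO killing control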
# [8] = growth inhibition, single agents and combos, CRL2098, cell-based, BGB or cisplatin IC20 combos, synergistic combos for chromothripsis tumors (AID 1671454); conditions: CRL2098 osteosarcoma cells, drug combinations, stronger effect = higher value;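 note: cells exposed for 96 h before readout; 0% = vehicle DMSO and 100% = killing by high DMSO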
# [9] = growth inhibition, single agents and combos, HD-MB03, cell-based, BGB or cisplatin IC20 combos, synergistic combos for chromothripsis tumors (AID 1671455; in the data active = inhibition above about 83%;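 note: 0% = vehicle DMSO and 100% = high DMSO as cytotoxic control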); conditions: HD-MB03 medulloblastoma cells, stronger effect = higher value
# [10] = growth inhibition, single agents and combos, UWB1.289, cell-based, BGB or cisplatin combos, synergistic combos for chromothripsis tumors (AID 1671456); conditions: UWB1.289 ovarian carcinoma cells, stronger effect = higher value;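 note: cells exposed to compound for four days; 0% = vehicle DMSO and 100% = killing by high DMSO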
# [11] = growth inhibition, single agents and combos, LFS_MB_2R, cell-based, cisplatin combos, synergistic combos for chromothripsis tumors (AID 1671457); conditions: LFS_MB_2R medulloblastoma cells, stronger effect = higher value;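 note: cells exposed to compound for four days before readout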
# [12] = growth inhibition, MDA-MB-436, cell-based, BGB or cisplatin combos, synergistic combos for chromothripsis tumors (AID 1671458; call rule not given here;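 note: cells exposed for 96 hours; 0% = vehicle DMSO and 100% = killing by high DMSO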); conditions: MDA-MB-436 breast carcinoma growth inhibition, drug combinations, stronger effect = higher value
# [13] = UWB1.289_BRCA1 ovarian cancer growth, cell-based, BGB or cisplatin combinations (AID 1671459); conditions: UWB1.289 BRCA1 ovarian carcinoma, drug combinations, stronger effect = higher value
# [14] = drug combination toxicity in non-malignant astrocytes – cell-based, BGB or cisplatin IC20 combos, cytotoxicity control for chromothriptic childhood tumor combination screen (AID 1671460); conditions: Human astrocytes, viability inhibition, drug combinations, at 0.5 µM, stronger effect = higher value;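 note: cells exposed to compounds for 96 hours before viability readout; 0% = vehicle and 100% = killing control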
# [15] = BT084 cell growth, single and combined drugs, ICGC_MB145, cisplatin and BGB IC40 combos (AID 1671461); conditions: BT084 medulloblastoma cells, drug combinations, stronger effect = higher value;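 note: cells exposed to drugs for 96 hours; 0% = vehicle DMSO and 100% = high DMSO full killing control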
# [16] = RCMB18 cell growth, single agent and combined, cisplatin and BGB IC40 combos (AID 1671462); conditions: RCMB18 medulloblastoma cells, stronger effect = higher value;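 note: cells exposed to compound for four days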
# [17] = CRL1545 cell growth, single agent and combined, cisplatin and BGB IC20 combos (AID 1671464); conditions: CRL1545 osteosarcoma cells, stronger effect = higher value;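 note: cells exposed to compound for 96 hours before readout; 0% = vehicle DMSO and 100% = high DMSO killing control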
# [18] = measured here: combination with BGB IC40, at 0.05 µM
# [19] = measured here: with BGB IC20 combination, at 0.5 µM
# [20] = measured here: with cisplatin IC20 combination, at 0.5 µM
# [21] = measured here: combination with cisplatin, at 0.5 µM
# [22] = measured here: combination with cisplatin, at 5 µM
smiles,measurement,setting,value
O=C(c1ccc(F)cc1)C1CCN(CCn2c(=S)[nH]c3ccccc3c2=O)CC1,z-score,[1],-0.715 (inactive) and -0.61 (inactive)
same,log fold change Tl+ flux,F380Y,0.0153 (inactive)
same,log fold change Tl+ flux,F380Y/beta1,0.00744 (inactive)
COc1cc2c(N3CCN(C(=O)Nc4ccc(OC(C)C)cc4)CC3)ncnc2cc1OCCCN1CCCCC1,remaining NAD,[2],10 nM (inactive)
COCc1c(C(C)C)nc(C(C)C)c(/C=C/[C@@H](O)C[C@@H](O)CC(=O)O)c1-c1ccc(F)cc1,z-score,[1],-2.23 (inactive)
same,log fold change Tl+ flux,F380Y,0.216 (active)
same,log fold change Tl+ flux,F380Y/beta1,0.473 (active)
CCC(C)n1ncn(-c2ccc(N3CCN(c4ccc(OC[C@H]5CO[C@](Cn6cncn6)(c6ccc(Cl)cc6Cl)O5)cc4)CC3)cc2)c1=O (stereo not given in full),remaining NAD,[2],10 nM (inactive)
CC1=C(C)C(=O)C(C(CCCCCC(=O)O)c2ccccc2)=C(C)C1=O (stereo not given),remaining NAD,[2],10 nM (inactive)
CCCCCN(C)CCC(O)(P(=O)(O)O)P(=O)(O)O,remaining NAD,[2],10 nM (inactive)
Cc1nc2ccc(CN(C)c3ccc(C(=O)N[C@@H](CCC(=O)O)C(=O)O)s3)cc2c(=O)[nH]1,inhibition,"[3]; at 0.5 µM, stronger effect = higher value",-8.68% (inactive)
same,inhibition,"[3]; measured here: combination with BGB IC20, at 0.005 µM",-6.5%
same,inhibition,"[3]; measured here: combination with BGB IC40, at 0.005 µM",-33.6%
same,inhibition,[3]; [18],2.07%
same,inhibition,"[3]; measured here: combination with cisplatin, at 0.5 µM, stronger effect = higher value",-25.4%
same,inhibition,"[3]; measured here: combination with cisplatin, at 5 µM, stronger effect = higher value",-36.4%
same,inhibition,"[4]; BGB combo, at 5 µM",77.1%
same,inhibition,[4]; at 0.5 µM,77.4% (inactive)
same,inhibition,"[4]; cisplatin combo, at 5 µM",75.6%
same,inhibition,[4]; [19],75.7%
same,inhibition,[4]; [20],73.8%
same,inhibition,"[4]; single agent, at 5 µM",82.5%
same,inhibition,"[5]; BGB IC20 combo, at 0.005 µM",-19.7%
same,inhibition,"[5]; BGB IC40 combo, at 0.005 µM",-58.4%
same,inhibition,"[5]; BGB IC40 combo, at 0.05 µM",-47.3%
same,inhibition,[5]; at 0.5 µM,-21.4% (inactive)
same,inhibition,"[5]; cisplatin combo, at 0.05 µM",-53.1%
same,inhibition,"[5]; cisplatin combo, at 0.5 µM",-23.4%
same,inhibition,"[5]; cisplatin combo, at 5 µM",-41.1%
same,inhibition,"[5]; measured here: 5 uM single agent, at 5 µM",-8.4%
same,inhibition,[6]; at 0.5 µM,-22.3% (inactive)
same,inhibition,[6]; [18],-24.2%
same,inhibition,[6]; [21],-26.4%
same,inhibition,[6]; [22],-6.83%
same,inhibition,[7]; at 0.5 µM,-11% (inactive)
same,inhibition,"[7]; measured here: with BGB IC20, at 0.5 µM",-19.6%
same,inhibition,"[7]; measured here: with BGB IC20, at 5 µM",-9.72%
same,inhibition,"[7]; measured here: with cisplatin IC20, at 0.5 µM",-17.6%
same,inhibition,"[7]; measured here: with cisplatin IC20, at 5 µM",2.95%
same,inhibition,"[7]; single agent, at 5 µM",10.6%
same,inhibition,[8]; at 0.5 µM,54.5% (inactive)
same,inhibition,"[8]; measured here: combination with BGB at IC20, at 0.5 µM",35.1%
same,inhibition,"[8]; measured here: combination with cisplatin at IC20, at 0.5 µM",62.3%
same,inhibition,[9]; at 0.5 µM,78.5% (inactive)
same,inhibition,"[9]; measured here: combo with BGB at IC20, at 0.5 µM",71.9%
same,inhibition,"[9]; measured here: combo with cisplatin at IC20, at 0.5 µM",79.7%
same,inhibition,[10]; at 0.5 µM,29.7% (inactive)
same,inhibition,"[10]; measured here: inhibition with BGB combination, at 0.05 µM",-4.8%
same,inhibition,"[10]; measured here: inhibition with cisplatin combination, at 0.05 µM",1.64%
same,inhibition,[11]; at 0.5 µM,-17.1% (inactive)
same,inhibition,[11]; [21],-12.9%
same,inhibition,[11]; [22],-18.4%
same,inhibition,[12]; at 0.5 µM,44.2% (inactive)
same,inhibition,"[12]; measured here: BGB combination, at 0.5 µM",26.6%
same,inhibition,"[12]; measured here: BGB combination, at 5 µM",17.5%
same,inhibition,"[12]; measured here: cisplatin combination, at 0.5 µM",47.7%
same,inhibition,"[12]; measured here: cisplatin combination, at 5 µM",45.6%
same,inhibition,"[13]; BGB combination, concentration series, at 5 µM",48.7%
same,inhibition,[13]; at 0.5 µM,42.1% (inactive)
same,inhibition,"[13]; cisplatin combination, concentration series, at 5 µM",59.8%
same,inhibition,[14],-0.43% (inactive)
same,inhibition,[14]; measured here: combo with BGB IC20,3.56%
same,inhibition,[14]; measured here: combo with cisplatin IC20,0.651%
same,inhibition,[15]; at 0.5 µM,-1.53% (inactive)
same,inhibition,"[15]; cisplatin combination, at 0.5 µM",4.81%
same,inhibition,"[15]; cisplatin combination, at 5 µM",-0.041%
same,inhibition,"[15]; measured here: BGB IC40 combination 0.05 uM, at 0.05 µM",-15.2%
same,inhibition,"[15]; single agent, at 5 µM",-10.4%
same,inhibition,[16]; at 0.5 µM,-20.8% (inactive)
same,inhibition,"[16]; cisplatin combo, at 5 µM",14%
same,inhibition,"[16]; measured here: BGB IC40 combination, at 0.05 µM",-41.8%
same,inhibition,[16]; [21],-4.37%
same,inhibition,"[16]; single agent, at 5 µM",-40.1%
same,inhibition,[17]; at 0.5 µM,-1.83% (inactive)
same,inhibition,[17]; [19],13.9%
same,inhibition,[17]; [20],-9.68%
same,inhibition,"[17]; single agent, at 0.05 µM",0.207%
same,inhibition,"[17]; single agent, at 5 µM",28.5%
same,log fold change Tl+ flux,F380Y,-0.025 (inactive)
same,log fold change Tl+ flux,F380Y/beta1,-0.0237 (inactive)
